Experimental data published in PubChem BioAssay (EPA / NIEHS).
The source made the active and inactive calls. Rule for the calls: active = hit-call score of the fitted dose curve at least 0.9, where 1 is the maximum; inactive = score below 0.9.

Assays:
Conditions in all cases: mRNA level, 48 h; actives raise or lower the signal
CYP3A5 (gene 1577) = assay: LTEA_HepaRG_CYP3A5: Life Technologies and Expression Analysis (LTEA) Assay for CYP3A5 using HepaRG (AID 2283493)
Procedure, shortened: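 Differentiated HepaRG cells in serum-free induction medium were dosed 48 h with test chemicals (8-point half-log series, top 100 uM, 0.5% DMSO, duplicate). CYP3A5 mRNA measured by qRT-PCR, normalized to ACTB, GAPDH, POLR2A; bidirectional fit versus DMSO.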

[1] = read-out: Fatty Acid-Binding Protein 1 (FABP1), FABP1 (gene 2168); assay: LTEA_HepaRG_FABP1: Life Technologies and Expression Analysis (LTEA) Assay for Fatty Acid-Binding Protein 1 (FABP1) using HepaRG (AID 2283494)
Procedure, shortened: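 Differentiated human HepaRG cells were exposed in duplicate for 48 h in serum-free induction medium to 8-point half-log concentration series topping at 100 uM in 0.5% DMSO. FABP1 mRNA measured by TaqMan qRT-PCR, normalized to ACTB/GAPDH/POLR2A; bidirectional fit versus DMSO.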

[2] = read-out: Cytochrome P450 4A22 (Homo sapiens) (UniProt Q5TCH4); assay: LTEA_HepaRG_CYP4A22: Life Technologies and Expression Analysis (LTEA) Assay for Cytochrome P450 4A22 (CYP4A22) using HepaRG (AID 2283495)
Procedure, shortened: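 qRT-PCR of CYP4A22 mRNA (Fluidigm TaqMan, normalized to three housekeeping genes) after 48 h chemical exposure of HepaRG cells; 8-point half-log series, top 100 uM, 0.5% DMSO vehicle. Bidirectional curve fitting vs DMSO baseline.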

[3] = read-out: Cytochrome P450 7A1 (Homo sapiens) (UniProt P22680); assay: LTEA_HepaRG_CYP7A1: Life Technologies and Expression Analysis (LTEA) Assay for Cytochrome P450 7A1 (CYP7A1) using HepaRG (AID 2283496)
Procedure, shortened: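 Gene expression endpoint in human HepaRG liver cells treated for 48 h with test chemicals (up to 100 uM, 0.5% DMSO). Values come from bidirectional concentration-response fitting versus DMSO.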

[4] = read-out: Glutathione S-Transferase (GSTA2), GSTA2 (gene 2939); assay: LTEA_HepaRG_GSTA2: Life Technologies and Expression Analysis (LTEA) Assay for Glutathione S-Transferase (GSTA2) using HepaRG (AID 2283497)
Procedure, shortened: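 Human HepaRG cells, plated 48 h, then exposed in serum-free induction medium for 48 h to eight half-log concentrations up to 100 uM in 0.5% DMSO, duplicate. GSTA2 mRNA by qRT-PCR, normalized to ACTB/GAPDH/POLR2A; bidirectional fit versus DMSO.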

[5] = read-out: Glutamate-cysteine ligase catalytic (GCLC), GCLC (gene 2729); assay: LTEA_HepaRG_GCLC: Life Technologies and Expression Analysis (LTEA) Assay for Glutamate-cysteine ligase catalytic (GCLC) using HepaRG (AID 2283498)
Procedure, shortened: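 Differentiated human HepaRG cells, plated 48 h then switched to serum-free induction medium, were exposed in duplicate for 48 h to 8 half-log concentrations topping at 100 uM in 0.5% DMSO. GCLC mRNA was quantified by qRT-PCR against ACTB, GAPDH and POLR2A.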

[6] = read-out: growth arrest and DNA damage 45 (GADD45G), GADD45G (gene 10912); assay: LTEA_HepaRG_GADD45G: Life Technologies and Expression Analysis (LTEA) Assay for growth arrest and DNA damage 45 (GADD45G) using HepaRG (AID 2283499)
Procedure, shortened: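 Differentiated human HepaRG cells in serum-free induction medium were exposed for 48 h to 8 half-log concentrations up to 100 uM in 0.5% DMSO, in duplicate. GADD45G mRNA was measured by TaqMan qRT-PCR, normalised to ACTB, GAPDH and POLR2A, and fitted bidirectionally against DMSO.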

[7] = read-out: Glutamate-cysteine ligase regulatory (GCLM), GCLM (gene 2730); assay: LTEA_HepaRG_GCLM: Life Technologies and Expression Analysis (LTEA) Assay for Glutamate-cysteine ligase regulatory (GCLM) using HepaRG (AID 2283500)
Procedure, shortened: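 Differentiated human HepaRG cells exposed 48 h in serum-free induction medium to 8-point half-log concentrations (top 100 uM, 0.5% DMSO), in duplicate. GCLM mRNA quantified by qRT-PCR, normalized to ACTB, GAPDH, POLR2A; bidirectional fitting versus DMSO.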

[8] = read-out: Glutathione S-transferase M3 (GSTM3), GSTM3 (gene 2947); assay: LTEA_HepaRG_GSTM3: Life Technologies and Expression Analysis (LTEA) Assay for Glutathione S-transferase M3 (GSTM3) using HepaRG (AID 2283501)
Procedure, shortened: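 Differentiated HepaRG cells in serum-free induction medium were exposed in duplicate for 48 h to 8 half-log concentrations up to 100 uM in 0.5% DMSO. GSTM3 mRNA was measured by TaqMan qRT-PCR, normalized to ACTB/GAPDH/POLR2A, and fitted bidirectionally versus DMSO.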

[9] = read-out: Heat shock 70 kDa protein 1 (HSPA1A), gene 3303; assay: LTEA_HepaRG_HSPA1A: Life Technologies and Expression Analysis (LTEA) Assay for Heat shock 70 kDa protein 1 (HSPA1A) using HepaRG (AID 2283502)
Procedure, shortened: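 Differentiated human HepaRG cells in serum-free induction medium were exposed in duplicate for 48 h to eight concentrations (top 100 uM, half-log steps, 0.5% DMSO). HSPA1A mRNA was quantified by qRT-PCR, normalized to ACTB, GAPDH and POLR2A, and fitted bidirectionally against DMSO.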

[10] = read-out: Hypoxia-inducible factor 1-alpha (Homo sapiens) (UniProt Q16665); assay: LTEA_HepaRG_HIF1A: Life Technologies and Expression Analysis (LTEA) Assay for Hypoxia-inducible factor 1 (HIF1A) Trancription factor using HepaRG (AID 2283503)
Procedure, shortened: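 HepaRG, 48 h exposure, 8-pt half-log series from 100 uM, 0.5% DMSO vehicle, duplicates. Readout: HIF1A transcript by qRT-PCR (Fluidigm array), housekeeping-normalised. Bidirectional curve fit vs DMSO baseline.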

[11] = read-out: 3-Hydroxy-3-Methylglutaryl-CoA Synthase 2 (HMGCS2), HMGCS2 (gene 3158); assay: LTEA_HepaRG_HMGCS2: Life Technologies and Expression Analysis (LTEA) Assay for 3-Hydroxy-3-Methylglutaryl-CoA Synthase 2 (HMGCS2) using HepaRG (AID 2283504)
Procedure, shortened: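 Differentiated human HepaRG cells were exposed in duplicate for 48 h in serum-free induction medium to eight concentrations (top 100 uM, half-log steps, 0.5% DMSO). HMGCS2 mRNA was quantified by TaqMan qRT-PCR, normalised to ACTB, GAPDH and POLR2A, then fitted bidirectionally against DMSO.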

HGF (gene 3082) = assay: LTEA_HepaRG_HGF: Life Technologies and Expression Analysis (LTEA) Assay for Hepatocyte Growth Facto (HGF) using HepaRG (AID 2283505)
Procedure, shortened: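 Differentiated human HepaRG cells in serum-free induction medium were exposed in duplicate for 48 h to eight concentrations (top 100 uM, half-log steps, 0.5% DMSO). HGF mRNA was quantified by qRT-PCR, normalized to ACTB, GAPDH and POLR2A.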

[12] = read-out: Insulin Like Growth Factor 1 (IGF1), IGF1 (gene 3479); assay: LTEA_HepaRG_IGF1: Life Technologies and Expression Analysis (LTEA) Assay for Insulin Like Growth Factor 1 (IGF1) using HepaRG (AID 2283506)
Procedure, shortened: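 Differentiated human HepaRG cells were dosed for 48 h in serum-free induction medium with 0.5% DMSO, eight half-log concentrations up to 100 uM, in duplicate. IGF1 mRNA was quantified by qRT-PCR normalized to ACTB, GAPDH, POLR2A; bidirectional fitting versus DMSO.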

[13] = read-out: Intercellular Adhesion Molecule 1 (ICAM1), ICAM1 (gene 3383); assay: LTEA_HepaRG_ICAM1: Life Technologies and Expression Analysis (LTEA) Assay for Intercellular Adhesion Molecule 1 (ICAM1) using HepaRG (AID 2283507)
Procedure, shortened: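 Differentiated HepaRG cells in serum-free induction medium were exposed in duplicate for 48 h to eight half-log concentrations up to 100 uM in 0.5% DMSO. Transcript levels were measured by qRT-PCR normalized to ACTB, GAPDH and POLR2A; bidirectional fits relative to DMSO.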

[14] = read-out: Insulin-like growth factor-binding protein 1 (IGFBP1), IGFBP1 (gene 3484); assay: LTEA_HepaRG_IGFBP1: Life Technologies and Expression Analysis (LTEA) Assay for Insulin-like growth factor-binding protein 1 (IGFBP1) using HepaRG (AID 2283508)
Procedure, shortened: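 Differentiated human HepaRG cells in serum-free induction medium were exposed in duplicate for 48 h to eight concentrations, top 100 uM with half-log dilutions, in 0.5% DMSO. Transcript levels came from qRT-PCR normalised to ACTB, GAPDH and POLR2A, fitted bidirectionally against DMSO.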

[15] = read-out: Interleukin 6 (IL6), IL6 (gene 3569); assay: LTEA_HepaRG_IL6: Life Technologies and Expression Analysis (LTEA) Assay for Interleukin 6 (IL6) using HepaRG (AID 2283509)
Procedure, shortened: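 Differentiated human HepaRG cells, plated 48 h then switched to serum-free induction medium, were exposed in duplicate for 48 h to eight half-log concentrations up to 100 uM in 0.5% DMSO. IL6 mRNA measured by qRT-PCR, normalized to ACTB/GAPDH/POLR2A.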

[16] = read-out: Interleukin 6 Receptor (IL6R), IL6R (gene 3570); assay: LTEA_HepaRG_IL6R: Life Technologies and Expression Analysis (LTEA) Assay for Interleukin 6 Receptor (IL6R) using HepaRG (AID 2283510)
Procedure, shortened: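 Differentiated human HepaRG cells, plated 48 h then switched to serum-free induction medium, were dosed in duplicate for 48 h at eight half-log concentrations up to 100 uM in 0.5% DMSO. IL6R mRNA quantified by qRT-PCR, normalized to ACTB/GAPDH/POLR2A; bidirectional fit versus DMSO.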

[17] = read-out: Potassium channel subfamily K member 1 (KCNK1), KCNK1 (gene 3775); assay: LTEA_HepaRG_KCNK1: Life Technologies and Expression Analysis (LTEA) Assay for Potassium channel subfamily K member 1 (KCNK1) using HepaRG (AID 2283511)
Procedure, shortened: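 Differentiated human HepaRG cells in serum-free induction medium were exposed in duplicate for 48 h to 8 half-log concentrations up to 100 uM in 0.5% DMSO. KCNK1 mRNA was measured by TaqMan qRT-PCR, normalized to ACTB, GAPDH and POLR2A, and fitted bidirectionally versus DMSO.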

[18] = read-out: Keratin 19 (KRT19), KRT19 (gene 3880); assay: LTEA_HepaRG_KRT19: Life Technologies and Expression Analysis (LTEA) Assay for Keratin 19 (KRT19) using HepaRG (AID 2283512)
Procedure, shortened: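 Differentiated human HepaRG cells, plated 48 h, were exposed in duplicate for 48 h in serum-free induction medium to eight half-log concentrations up to 100 uM in 0.5% DMSO. KRT19 mRNA was quantified by qRT-PCR, normalized to ACTB, GAPDH and POLR2A, and fitted bidirectionally versus DMSO.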

Measured: AC50

Chain of Hypoxia-inducible factor 1-alpha (Homo sapiens) (Q16665 whole entry, looked up): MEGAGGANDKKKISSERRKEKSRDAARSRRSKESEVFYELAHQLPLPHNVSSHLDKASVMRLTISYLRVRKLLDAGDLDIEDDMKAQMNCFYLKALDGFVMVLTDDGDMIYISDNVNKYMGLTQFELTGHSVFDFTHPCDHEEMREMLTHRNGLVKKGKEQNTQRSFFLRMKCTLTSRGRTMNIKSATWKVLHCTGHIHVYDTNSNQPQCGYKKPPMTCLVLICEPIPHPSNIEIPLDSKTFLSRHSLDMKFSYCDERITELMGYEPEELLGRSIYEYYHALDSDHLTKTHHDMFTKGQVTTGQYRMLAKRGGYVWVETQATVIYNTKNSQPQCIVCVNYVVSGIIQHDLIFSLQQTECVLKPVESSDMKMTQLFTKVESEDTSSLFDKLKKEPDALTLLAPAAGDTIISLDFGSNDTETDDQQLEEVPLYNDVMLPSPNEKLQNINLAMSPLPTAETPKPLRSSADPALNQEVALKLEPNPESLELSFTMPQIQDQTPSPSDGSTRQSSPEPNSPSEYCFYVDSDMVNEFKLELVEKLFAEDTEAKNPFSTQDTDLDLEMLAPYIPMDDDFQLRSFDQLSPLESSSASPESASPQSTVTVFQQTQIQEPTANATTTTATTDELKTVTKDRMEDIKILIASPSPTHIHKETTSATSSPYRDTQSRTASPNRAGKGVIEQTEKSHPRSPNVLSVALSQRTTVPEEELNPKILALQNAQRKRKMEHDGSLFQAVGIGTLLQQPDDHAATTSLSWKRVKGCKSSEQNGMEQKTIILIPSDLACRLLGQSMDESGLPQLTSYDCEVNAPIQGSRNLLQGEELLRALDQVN

CCCCC(CC)CN1C(=O)C2C3C=CC(C3)C2C1=O (stereo not given)
active: [1] 72.5 µM | [2] 62.5 µM | [3] 73.6 µM | [4] 79.5 µM | [6] 50 µM | [7] 50 µM | [11] 86.3 µM | [12] 50 µM | [14] 82.9 µM | [15] 74.9 µM
inactive: all other assays above

CCCCOC(=O)[C@@H](C)Oc1ccc(Oc2ccc(C(F)(F)F)cn2)cc1
active: [3] 34.2 µM
inactive: all other assays above
